Potency and viability change, negative = cytotoxic data for 54 compounds are collected here from PubChem BioAssay (Tox21).

A short description of this assay: cAMP Responsive Elements (CRE) small molecule antagonists, cell-based qHTS assay: qHTS cell viability counter screen (AID 2060913). Also: nearly all actives have a fitted effect of over 40% in size. In a few lines: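 Steps: cells plated and held 18 hrs at 37 C/5% CO2; compounds and NKH477 (0.25 uM final) added; 3 hrs incubation; reporter substrate read; CellTiter-Glo added to measure cytotoxicity by luminescence.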

Records with an inconclusive call do not appear. Entries that show only a call come without a potency. A number with no mark means an inactive call. The source made the active and inactive calls. Calls follow the shape of the dose curve; as a rule, active = well fitted cell-killing curve with a large enough effect in the repeat runs; inconclusive = weak or mixed curves, or effect the other way; inactive = flat fitted curve, though single readings scatter.
Potency is read from the fitted curve at half-maximal effect.

Regarding `CCN(CC)c1cccc(O)c1`, the Potency result was “inactive”.

In the case of `N#CCc1ccccc1[N+](=O)[O-]`, the Potency entry was “inactive”.

As for `CC(C(=O)O)c1ccc(/C=C2\CCCCC2=O)cc1` (centres undefined), the Potency result was “inactive”.

Consider `O=C1NC(=O)C2CC=CCC12` (centres undefined), for which the Potency result was “inactive”.

In the case of `CCC1=C[C@@H]2CN(C1)Cc1c([nH]c3ccccc13)[C@@](C(=O)OC)(c1cc3c(cc1OC)N(C)[C@H]1[C@@](O)(C(=O)OC)[C@H](OC(C)=O)[C@]4(CC)C=CCN5CC[C@]31[C@@H]54)C2`, the Potency entry was “inactive”.

On to `C[Si]1(C)N[Si](C)(C)N[Si](C)(C)N1`, for which the Potency result is “inactive”.

`O=C(O)c1cccc(O)c1`: the Potency entry is “inactive”.

For `OCC(CO)(CBr)CBr`, the Potency result was “inactive”.

As for `O=C(Nc1ccc([N+](=O)[O-])cc1Cl)c1cc(Cl)ccc1O`, the Potency entry was “inactive”.

As for `NC(=O)c1ccc([N+](=O)[O-])cc1`, the Potency result was “inactive”.

In the case of `Cc1ccc(C(=O)C(C)CN2CCCCC2)cc1` (centres undefined), the Potency entry was “inactive”.

With `CCCCC(CC)CNC(=O)CC(C)OC(=O)CCC(=O)O` (centres undefined), the Potency entry was “inactive”.

In the case of `Cc1cnc(NC(=O)C2=C(O)c3ccccc3S(=O)(=O)N2C)s1`, the Potency entry is “inactive”.

On to `CC(=O)OCCN(CCOC(C)=O)c1ccc(N=Nc2ccc([N+](=O)[O-])cc2C#N)cc1`, for which the Potency entry was “inactive”.

Turning to `C=CCOCC(CC)(CO)COCC=C`, the Potency result is “inactive”.

As for `CC(=O)Oc1ccc(C2(c3ccc(OC(C)=O)cc3)Oc3ccccc3NC2=O)cc1`, the Potency result is “inactive”.

With `COc1c(N2CCNC(C)C2)c(F)cc2c(=O)c(C(=O)O)cn(C3CC3)c12` (centres undefined), the Potency result is “inactive”.

On to `Nc1ccc(N)c2c1C(=O)c1ccccc1C2=O`, for which the Potency entry was “inactive”.

For the compound `CC(C)=CCC/C(C)=C/CC/C(C)=C/CO`, the Potency entry is “inactive”.

`Nc1ccc([N+](=O)[O-])cc1O`: the Potency result was “inactive”.

As for `Cc1ncsc1CCO`, the Potency result was “inactive”.

For `CCCCCC1Nc2cc(C(F)(F)F)c(S(N)(=O)=O)cc2S(=O)(=O)N1` (centres undefined), the Potency entry is “inactive”.

For the compound `CCOC(=O)CC(O)(CC(=O)OCC)C(=O)OCC`, the Potency entry was “inactive”.

Take `O=S(=O)(O)c1ccc(Nc2nc(Nc3ccc(/C=C/c4ccc(Nc5nc(Nc6ccc(S(=O)(=O)O)cc6)nc(N(CCO)CCO)n5)cc4S(=O)(=O)O)c(S(=O)(=O)O)c3)nc(N(CCO)CCO)n2)cc1`: the Potency result was “inactive”.

Regarding `CN(C)c1cc(NC(=O)CNC(C)(C)C)c(O)c2c1C[C@H]1C[C@H]3[C@H](N(C)C)C(=O)C(C(N)=O)=C(O)[C@@]3(O)C(=O)C1=C2O`, the Potency result was “inactive”.

Turning to `NCC(=O)O`, the viability change, negative = cytotoxic is -2.51% [at 18.9 µM].

As for `C=C(C)CCCC(C)CCO` (centres undefined), the Potency result is “inactive”.

Take `CCc1nc(N)nc(N)c1-c1ccc(Cl)cc1`: the Potency result is “inactive”.

With `N#CCCCC(C#N)CCC#N` (centres undefined), the Potency entry was “inactive”.

With `CCCC(C)C(=O)OCC` (centres undefined), the Potency result was “inactive”.

Take `C[C@@H]1C[C@H]2[C@@H]3C[C@H](F)C4=CC(=O)C=C[C@]4(C)[C@@]3(F)[C@@H](O)C[C@]2(C)[C@@]1(O)C(=O)CO`: the Potency entry was “inactive”.

As for `CCCCCCCCCCCCCCCCI`, the viability change, negative = cytotoxic is 12.3% [at 18.9 µM].

In the case of `CN1[C@@H]2CC[C@H]1CC(OC(=O)c1c[nH]c3ccccc13)C2` (some centres undefined), the Potency result is “inactive”.

For the compound `Cc1ccccc1N1C(=O)c2cc(S(N)(=O)=O)c(Cl)cc2NC1C` (centres undefined), the Potency result is “inactive”.

On to `COc1ccc(CCN2CCC(Nc3nc4ccccc4n3Cc3ccc(F)cc3)CC2)cc1`, for which the Potency is 35.1 µM (active).

With `CCOC(=O)O[C@H](C)OC(=O)c1ccc2c(c1)cc(C(=O)NC1CCN(C(C)C)CC1)n2Cc1cc(-c2ccc(Cl)s2)on1`, the Potency is 57.1 µM (active).

Consider `COc1nc(C)nc(N)n1`, for which the Potency entry was “inactive”.

`CCC(C)(C)c1ccc(CC(C)CN2C[C@@H](C)O[C@@H](C)C2)cc1` (some centres undefined): the Potency result was “inactive”.

Turning to `C=CCn1cc[n+](C)c1`, the Potency result was “inactive”.

For `C=CCOCC(O)CCl` (centres undefined), the Potency result is “inactive”.

With `On1nnc2ccccc21`, the Potency entry is “inactive”.

Turning to `Brc1c(NC2=NCCN2)ccc2nccnc12`, the Potency entry was “inactive”.

Turning to `C1=C\CC/C=C\CC/1`, the Potency result was “inactive”.

Regarding `CCCCCCCCCCO`, the Potency entry was “inactive”.

Take `CC(C)CCCCCCN`: the Potency result is “inactive”.

`COC(C)(C)CC(C)=O`: the Potency entry was “inactive”.

With `Cc1ccc(Br)cc1`, the Potency entry is “inactive”.

As for `CCOc1nc2cccc(C(=O)OC(C)OC(=O)OC3CCCCC3)c2n1Cc1ccc(-c2ccccc2-c2nn[nH]n2)cc1` (centres undefined), the Potency was 48.5 µM (active).

Turning to `CCc1c(C(=O)NN2CCCCC2)nn(-c2ccc(Cl)cc2Cl)c1-c1ccc(Br)cc1`, the Potency entry was “inactive”.

For the compound `CC(=O)Nc1ccc(OCC(O)CNC(C)C)cc1` (centres undefined), the Potency result is “inactive”.

Turning to `CN1C(=O)CC(c2ccccc2)C1=O` (centres undefined), the Potency result is “inactive”.

With `NC(=O)CCCCC1CCSS1` (centres undefined), the Potency entry is “inactive”.

Take `Clc1ccc(Sc2cc(Cl)c(Cl)cc2Cl)cc1`: the Potency entry is “inactive”.

Regarding `CCN[C@@H]1C[C@H](N)[C@@H](OC2OC(CN)=CCC2N)[C@H](O)[C@H]1O[C@H]1OC[C@](C)(O)[C@H](NC)[C@H]1O` (some centres undefined), the viability change, negative = cytotoxic was 1.22% [at 0.349 µM].
